# Hits are enriched below; roughly 6.7% of the tested compounds scored in any of these assays.
# KB-V1 cytotox: qHTS assay for MDR1-selective chemotherapeutics: Primary screen using the drug-selected MDR subline cells KB-V1. Potency, µM (doses to about 46.1 µM), hits mostly cytotoxic. KB-V1 MDR cells viability, CellTiter-Glo, 72 h. 400,000 compounds, 3.4% hits; note: % is set by controls: 0 for no effect and ±100 for the full control effect; nearly all actives have a fitted effect of over 60% in size
#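 KB-V1 MDR subline cells in DMEM (phenol-red free, 10% FBS) exposed to compounds in qHTS concentration series for 72 h at 37 degrees C. Viability read by CellTiter-Glo luminescence; concentration-effect curves fitted after normalization and correction.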
# KB-3-1 cytotox: qHTS assay for MDR1-selective chemotherapeutics: Primary screen using the parental adenocarcinoma cell KB-3-1 | KB-3-1 viability, CellTiter-Glo ATP luminescence, 72 h | 400,000 compounds, 1.4% hits | Potency, µM (top dose mostly 46.1 µM), most hits filed as cytotoxic; note: % is set by controls: 0 for no effect and ±100 for the full control effect; nearly all actives have a fitted effect of over 60% in size
#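 Using CellTiter-Glo luminescence, growth of non-resistant KB-3-1 adenocarcinoma cells is assessed 72 h after pin-tool compound addition at 37 °C. Normalized responses across the concentration series yield fitted curves.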
# SW480 rereplic: A quantitative high throughput screen for small molecules that induce DNA re-replication in SW480 colon adenocarcinoma cells. SW480 DNA re-replication, Hoechst DNA content imaging, 48 h. Potency, µM (highest dose often 46.1 µM), without a hit: at the highest dose re-replication activation, actives largely listed as activators. AID 624297, 2012. 340,000 compounds, 1.8% hits; note: % of control where 0% means no effect; nearly all actives have a fitted effect of over 55% in size
#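 Image-based DNA-content assay: after two days of treatment, nuclei were labelled with the DNA dye Hoechst and imaged, and hits were compounds raising the count of nuclei showing high fluorescence intensity.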
# MCF10A rereplic: A quantitative high throughput screen for small molecules that induce DNA re-replication in MCF 10a normal breast cells | MCF 10A DNA re-replication, Hoechst nuclear intensity, 48 h | Potency, µM (highest dose often 46.1 µM), inactives show top-dose activity, positive = re-replication, most hits filed as activators | 350,000 compounds, 2.9% hits; note: % of control where 0% means no effect; nearly all actives have a fitted effect of over 50% in size
# PINK1 expr mod: A Quantitative High throughput Screen to Identify Chemical Modulators of PINK1 Expression | 410,000 compounds, 0.2% hits | PINK1 immunofluorescence, high-content cytometry, 24 h | Potency, µM (doses to about 76.6 µM), without a hit: top-dose activation (PINK1 increase), actives largely listed as activators; active = well fitted activation curve with a large enough effect; inconclusive = small, poorly fitted or top-dose-only effect; cell line not stated here; note: % of control where 0% means no effect; nearly all actives have a fitted effect of over 65% in size
#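 Readout is PINK1 immunofluorescence, quantified alongside mitochondrial, cell and nuclear markers by laser-scanning microplate cytometry. Cells from a stable line were exposed to compound titrations (5 concentrations) for 24 hours, with CCCP controls.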
# * hit, by the source's call; i = inactive; ? = inconclusive; / = no result shown; [ ] = dose if it differs, or a comment. Unless noted, calls come from the whole dose curve; as a rule, active = well fitted curve in the direction sought with a large enough effect; inconclusive = small, poorly fitted or top-dose-only effect, or another doubt; inactive = no such curve, though single readings can be large; an effect the other way counts as inactive or inconclusive. Potency is the fitted concentration of half-maximal effect.
SMILES,KB-V1 cytotox,KB-3-1 cytotox,SW480 rereplic,MCF10A rereplic,PINK1 expr mod
CC(=O)Nc1cc(-c2ccc(CO)cc2)cn2c(-c3cccc(C(F)(F)F)c3)cnc12,i,i,/,/,5%
CC(C)[C@H](N)c1cn([C@@H](CC(N)=O)C(=O)N2CCNCC2)nn1,?,i,-7%,-13%,-1%
CCc1ccc(S(=O)(=O)c2c(C(=O)c3ccc(C)c(C)c3)cnc3ccccc23)cc1,/,/,/,/,4%
O=C(NCc1cccc(Br)c1)C1CCCCN1S(=O)(=O)c1ccc(F)cc1 (stereo not drawn),i,i,/,/,1%
CCCCC(=O)Nc1cccc(NC(=O)c2ccc3c(c2)OCO3)c1,13µM*,i,-4%,1%,1%[38.3 µM]
CN(Cc1nc2ccccc2c(=O)[nH]1)C(=O)c1cc(-c2ccc(Br)cc2)nc2ccccc12,15µM*,i,21%,?,6%
COc1ccc(C(O)c2ncc(-c3ccccc3)[nH]2)cc1F (stereo not drawn),i,i,/,/,-1%
O=C(NCc1ccco1)c1cccc2c1C(=O)c1ccc(/C=C/c3ccccc3)cc1S2(=O)=O,i,?,?,9.2µM*,4%
COc1ccc(NC(=O)Nc2cccc([N+](=O)[O-])c2)cc1Cl,15µM*,i,-1%,?,?
COc1ccccc1NS(=O)(=O)c1ccc(N/N=C/C=C/c2ccccc2[N+](=O)[O-])c([N+](=O)[O-])c1,i,i,-2%,10%,-3%
O=[N+]([O-])c1cc(/C=N/O)ccc1N1CCCC1,?,?,12%,-7%,3%
Cc1cc(C)nc(/N=C(\N)Nc2cccc(OCc3ccccc3)c2)n1,5.8µM*,?,?,13µM*,?
Cc1ccc(C(O)(c2ccccc2)c2ccccc2C(C)N(C)C)c(C)c1 (stereo not drawn),18µM*,i,-3%,-1%,2%[38.3 µM]
Cc1nc2ccc(NS(=O)(=O)c3ccc(C)c(C)c3)cc2s1,?,i,0%,18%,-1%
COc1cccc(NC(=O)c2oc3ccc(S(=O)(=O)N4CCCCCC4)cc3c2C)c1,i,i,/,/,-2%
CC(=O)Nc1c(Cl)c(Cl)c2c(c1Cl)C(=O)c1cc(Cl)ccc1-2,15µM*,21µM*,-1%,0%,?
Cc1cccc(C)c1OCC(=O)N[C@@H](Cc1ccccc1)[C@@H](O)C[C@H](Cc1ccccc1)NC(=O)[C@H](C(C)C)N1CCCNC1=O,i,i,?,?,4%
O=C(Cn1c(COc2ccccc2)nc2ccccc21)Nc1cc(Cl)ccc1Cl,23µM*,?,9%,0%,11%
C=CCn1c(Cn2c(-c3cnccn3)nc3ccccc32)nc2ccccc21,?,i,/,/,0%
C=CCNc1nc(N2CCCC2)nc2ccccc12,i,?,-3%,1%,0%
CCC(c1nnnn1CCc1ccccc1)N(Cc1ccco1)Cc1cc2cccc(C)c2[nH]c1=O (stereo not drawn),7.3µM*,?,-1%,?,1%
CCOC(=O)N1CCN(C(=O)CN(c2cc(C)ccc2OC)S(=O)(=O)c2ccc(C)cc2)CC1,i,i,/,/,-5%
Cc1ccc2nc(NCCNC(=O)c3ccccc3)c(C#N)cc2c1,i,i,?,?,6%
Cc1c(C(=O)Nc2cccnc2)oc2ccc(Br)cc12,3.3µM*,8.2µM*,?,?,-1%
COc1cc(Nc2nc(SCC(=O)c3ccc(Br)cc3)nc3ccccc23)cc(OC)c1,/,/,/,/,4%
SMILES,KB-V1 cytotox,KB-3-1 cytotox,SW480 rereplic,MCF10A rereplic,PINK1 expr mod
CC1=NN(c2ccc(Br)cc2)C(=O)/C1=C/c1ccc(-c2ccccc2C(=O)O)o1,i,i,14%,23µM*,1%
Cc1ccccc1CS(=O)(=O)CCC(=O)NCCN1CCN(c2cccc(Cl)c2)CC1,10µM*,i,-124%,0%,4%
NCC(=O)NCC(=O)OCc1ccccc1,i,i,-29%,1µM*,2%
Clc1ccc(C2=C3CCCCn4c(-c5ccccc5)c[n+](c43)C2)cc1,i,?,-2%,?,16µM*
N#CC1=C(N)Oc2cc3ccccc3cc2C1c1cccnc1 (stereo not drawn),?,5.8µM*,18µM*,7.1µM*,10%
CC(=O)N1CCN(c2cccc(Nc3nn4c(=O)c5ccccc5nc4s3)c2)CC1,i,i,/,/,/
COc1ccccc1OCc1ccc(C(=O)Nc2ccncc2)o1,?,23µM*,-14%,3%,1%[38.3 µM]
COc1ccc2nc(SCC(=O)NC(C)(C)C)[nH]c2c1,i,i,?,8.2µM*,/
COc1ccc(/C=N/Nc2cn[nH]c(=O)c2Cl)cc1,?,7.3µM*,0%,?,0%
O=C(/C=C/c1ccco1)NC(=S)Nc1nc(-c2ccc3ccccc3c2)cs1,5.2µM*,4.6µM*,?,1.2µM*,4%
CCCOc1ccc(NC(=O)CC2C(=O)N(c3ccc(OC)cc3)C(=O)N2CCc2ccncc2)cc1 (stereo not drawn),/,/,/,/,-1%
NC(c1csc(NC(=O)Nc2ccccc2)n1)C1CCCCC1 (stereo not drawn),18µM*,?,/,/,0%
Cc1ccc(/C=N/NC(=O)Cc2ccc(Cl)cc2)c(O)c1,7.3µM*,?,7.3µM*,15%,0%
C=C1C(=O)O[C@H]2C[C@H]1[C@@H](OC(C)=O)C/C(C)=C/CC/C(C)=C\CC[C@]2(C)O,i,i,23µM*,?,0%
COc1cc(C2C3=C(CCCC3=O)Nc3[nH]n(-c4ccccc4)c(=O)c32)ccc1OC(C)=O (stereo not drawn),i,i,21µM*,7.3µM*,-1%
Cc1cccc(C)c1NC(=O)C1c2ccccc2OCC(=O)N1Cc1ccc2c(c1)OCO2 (stereo not drawn),i,i,/,/,0%

# High-throughput results (PubChem BioAssay)
